Reference: PubChem BioAssay (Tox21)
Several values for one entry are separate records, joined by “and”; a condition that tells them apart may be missing. Equal entries are not always repeated. Values without a mark were called inactive. Records with an inconclusive call do not appear. A call without a number means that no potency is given here. Activity calls are given as the source filed them. Unless noted, calls follow the shape of the dose curve; as a rule, active = well fitted curve in the direction sought with a large enough effect in the repeat runs; inconclusive = weak or mixed curves; inactive = no such curve, though single readings can be large; an effect the other way counts as inactive or inconclusive.

How the values were obtained:
[1] = qHTS assay to identify small molecule antagonists of the glucocorticoid receptor (GR) signaling pathway - cell viability counter screen (AID 720693); also: nearly all actives have a fitted effect of over 55% in size; also: potency is read from the fitted curve at half-maximal effect
[2] = qHTS assay for identifying genotoxic compounds that show differential cytotoxicity against isogenic chicken DT40 cell lines with known DNA damage response pathways - Rad54/Ku70 mutant cell line (AID 743015); also: nearly all actives have a fitted effect of over 60% in size; also: potency is read from the fitted curve at half-maximal effect
[3] = qHTS assay to identify small molecule antagonists of the androgen receptor (AR) signaling pathway - cell viability counter screen (AID 743033; also: nearly all actives have a fitted effect of over 45% in size; also: potency is read from the fitted curve at half-maximal effect)
[4] = molecular target: Androgen receptor (Homo sapiens) (UniProt P10275); assay: qHTS assay to identify small molecule antagonists of the androgen receptor (AR) signaling pathway (AID 743035; active = well fitted inhibition curve with a large enough effect in the signal ratio in the repeat runs, not every such curve was filed as active; the % refers to the signal ratio; also: potency is read from the fitted curve at half-maximal effect)
Chain of Androgen receptor (Homo sapiens) (P10275 whole entry, looked up): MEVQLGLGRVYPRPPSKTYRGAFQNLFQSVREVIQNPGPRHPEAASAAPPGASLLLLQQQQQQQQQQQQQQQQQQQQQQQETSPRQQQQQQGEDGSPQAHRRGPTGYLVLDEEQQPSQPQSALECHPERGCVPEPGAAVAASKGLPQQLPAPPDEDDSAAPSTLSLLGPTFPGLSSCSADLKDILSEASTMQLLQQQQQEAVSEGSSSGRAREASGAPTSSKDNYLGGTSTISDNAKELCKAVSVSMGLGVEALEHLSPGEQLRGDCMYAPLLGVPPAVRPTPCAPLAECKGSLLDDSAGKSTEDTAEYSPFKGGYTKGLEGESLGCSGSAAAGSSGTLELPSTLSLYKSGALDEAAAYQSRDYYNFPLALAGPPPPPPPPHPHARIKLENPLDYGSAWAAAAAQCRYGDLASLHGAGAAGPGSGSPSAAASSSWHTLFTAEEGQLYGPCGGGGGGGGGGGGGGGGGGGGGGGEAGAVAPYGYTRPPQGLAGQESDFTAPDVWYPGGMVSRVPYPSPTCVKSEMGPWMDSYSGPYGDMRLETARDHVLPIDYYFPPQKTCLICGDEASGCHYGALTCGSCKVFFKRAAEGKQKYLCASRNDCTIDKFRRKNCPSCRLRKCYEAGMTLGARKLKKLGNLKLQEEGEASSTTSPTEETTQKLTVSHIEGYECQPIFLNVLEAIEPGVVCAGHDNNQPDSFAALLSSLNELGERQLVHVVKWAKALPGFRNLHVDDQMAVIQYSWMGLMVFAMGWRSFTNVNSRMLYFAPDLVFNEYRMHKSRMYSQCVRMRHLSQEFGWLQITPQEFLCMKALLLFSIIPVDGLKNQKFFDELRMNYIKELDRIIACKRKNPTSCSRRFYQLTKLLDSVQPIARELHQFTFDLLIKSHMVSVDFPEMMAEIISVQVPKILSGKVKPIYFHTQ
Method in brief: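 Steps: seed AR-UAS-bla GripTite HEK293 cells, incubate 4 h at 37C; pin in test compound, then add agonist R1881; incubate 16 h at 37C; add LiveBLAzer B/G FRET substrate, 2 h at room temperature; read fluorescence.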

[5] = molecular target: Androgen receptor (Homo sapiens) (UniProt P10275); assay: qHTS assay to identify small molecule agonists of the androgen receptor (AR) signaling pathway (AID 743036; active = well fitted activation curve with a large enough effect in the signal ratio in the repeat runs, with a control signal flat, not every such curve was filed as active; the % refers to the signal ratio; also: potency is read from the fitted curve at half-maximal effect)
Method in brief: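 AR-UAS-bla HEK293 cells, plated 4 h before dosing, were treated with compound for 16 h at 37C. beta-Lactamase reporter read after 2 h with LiveBLAzer B/G FRET substrate at room temperature.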

[6] = molecular target: Androgen receptor (Homo sapiens) (UniProt P10275); assay: qHTS assay to identify small molecule agonists of the androgen receptor (AR) signaling pathway using the MDA cell line (AID 743040; also: nearly all actives have a fitted effect of over 20% in size); details: MDA-kb2 AR-luc cells, MMTV luciferase, 16 h; activity change: at 70.3 µM (top of the series), stronger effect = higher value
Method in brief: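 Stable MMTV-luciferase reporter in MDA-kb2 cells; note the promoter carries GR as well as AR response elements. 16 h compound treatment, 37C, 0% CO2; ONE-Glo luminescence endpoint.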

[7] = qHTS assay to identify small molecule antagonists of the androgen receptor (AR) signaling pathway using the MDA cell line - cell viability counter screen (AID 743041; also: nearly all actives have a fitted effect of over 45% in size; also: potency is read from the fitted curve at half-maximal effect)
Method in brief: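 Using the breast carcinoma line MDA-kb2 AR-luc, test chemicals were co-incubated with R1881 for 16 h; CellTiter-Fluor reagent, added at 15.5 h, provided a fluorescence measure of live cells.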

[8] = molecular target: Androgen receptor (Homo sapiens) (UniProt P10275); assay: qHTS assay to identify small molecule antagonists of the androgen receptor (AR) signaling pathway using the MDA cell line (AID 743042; also: nearly all actives have a fitted effect of over 55% in size)
Method in brief: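 Antagonist mode: compounds plus R1881 agonist added to MDA-kb2 AR-luc cells, incubated 16 h at 37C. Luciferase reporter luminescence quantified, with multiplexed CellTiter-Fluor readout for cell viability.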

[9] = qHTS assay for identifying genotoxic compounds that show differential cytotoxicity against isogenic chicken DT40 cell lines with known DNA damage response pathways - Rev3 mutant cell line (AID 743014); also: nearly all actives have a fitted effect of over 55% in size; also: potency is read from the fitted curve at half-maximal effect
[10] = qHTS assay for identifying genotoxic compounds that show differential cytotoxicity against isogenic chicken DT40 cell lines with known DNA damage response pathways - wild type cell line (AID 743012); also: nearly all actives have a fitted effect of over 60% in size; also: potency is read from the fitted curve at half-maximal effect
Method in brief: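 Cytotoxicity in repair-proficient parental chicken DT40 cells serves as the comparator for Rad54/Ku70- and Rev3-deficient lines. Cells were exposed to compounds for 40 h at 37 C/5% CO2, and ATP-based luminescence (CellTiter-Glo) measured viability.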

For `COC(=O)C1(O)c2ccccc2-c2ccccc21`, the Potency [1] was “inactive”, the Potency [2] was “inactive” and the Potency [3] was “inactive”. For the same compound, the Potency [4] was “inactive”, the Potency [5] was “inactive” and the Potency [6] was “inactive”. For the same compound, the Potency [7] was “inactive” and the Potency [8] was “inactive”.

In the case of `CCSCc1ccccc1OC(=O)NC`, the Potency [1] is reported as “inactive”, the Potency [2] is reported as “inactive” and the Potency [3] is reported as “inactive”.

With `C=CCc1ccc(OC(=O)Cc2ccccc2)c(OC)c1` the Potency [1] was “inactive”, the Potency [3] was “inactive” and the Potency [7] was “inactive”.

For `Cc1cccc(C)c1NC1=NCCCS1`, the Potency [1] was “inactive”, the Potency [9] was “inactive” and the Potency [7] was “inactive”.

For `CCCCCCCCCCCCN(C)C`, the Potency [10] was “inactive” and the Potency [7] was “inactive”.

For `C[C@H]1[C@@H]2Cc3ccc(O)cc3[C@@]1(C)CCN2C`, the Potency [1] was “inactive”, the Potency [3] was “inactive” and the Potency [7] was “inactive”.

For `CCOP(=S)(OCC)Oc1ccc(S(C)=O)cc1` (centres undefined), the Potency [1] was “inactive”, the Potency [3] was “inactive” and the Potency [7] was “inactive”.

For `O=C(O)C(F)(F)C(F)(F)C(F)(F)C(F)(F)C(F)(F)C(F)(F)C(F)(F)C(F)(F)F`, the Potency [1] was “inactive”, the Potency [9] was “inactive” and the Potency [2] was “inactive”. The Potency [3] was “inactive” and the Potency [7] was “inactive”.

In the case of `COc1ccc2c(c1OC)C(=O)O[C@H]2[C@@H]1c2cc3c(cc2CCN1C)OCO3`, the Potency [1] is reported as “inactive”, the Potency [9] is reported as “inactive” and the Potency [2] is reported as “inactive”. The Potency [3] was “inactive”, the Potency [4] was “inactive” and the Potency [5] was “inactive”. The Potency [6] was “inactive” and the Potency [8] was “inactive”.

For `C=CC(C)(CCC=C(C)C)OC(=O)c1ccccc1N` (centres undefined), the Potency [1] was “inactive”, the Potency [3] was “inactive” and the Potency [7] was “inactive”.

In the case of `O=P(OCC(Br)CBr)(OCC(Br)CBr)OCC(Br)CBr` (centres undefined), the Potency [10] is reported as 41.1 µM (active), the Potency [9] is reported as 55.2 µM (active) and 20.6 µM (active) and the Potency [2] is reported as 25.9 µM (active). For the same compound, the Potency [4] was 14 µM (active), the Potency [5] was “inactive” and the Potency [6] was “inactive”. For the same compound, the Potency [7] was “inactive”.

For `O=C(NC(=O)c1cc(F)c(F)cc1Cl)Nc1cc(F)ccc1N1CCC(C(=O)O)CC1`, the Potency [1] was “inactive” and the Potency [3] was “inactive”.

For `O=[N+]([O-])/C=C/c1ccccc1`, the Potency [7] was “inactive”.

For `CCCC[N+]1(C)[C@@H]2CC(OC(=O)[C@H](CO)c3ccccc3)C[C@H]1[C@@H]1O[C@@H]12` (some centres undefined), the Potency [1] was “inactive”, the Potency [9] was “inactive” and the Potency [2] was “inactive”. For the same compound, the Potency [7] was “inactive”.

For `CN(C1CCCCC1)C1CCCCC1`, the Potency [1] was “inactive”, the Potency [2] was 17.2 µM (active) and the Potency [3] was “inactive”. The Potency [4] was “inactive”, the Potency [5] was “inactive” and the Potency [6] was “inactive”. The Potency [7] was “inactive” and the Potency [8] was “inactive”.

For `CC(C)c1ccc(OP(=O)(Oc2ccc(C(C)C)cc2)Oc2ccc(C(C)C)cc2)cc1`, the Potency [1] was “inactive”, the Potency [9] was 61.6 µM (active) and 27.3 µM (active) and the Potency [2] was 69.1 µM (active) and 54.5 µM (active) and 21.7 µM (active). The Potency [3] was “inactive”.

In the case of `C[C@]12CC[C@H]3[C@@H](CCC4=CC(=O)CC[C@@H]43)[C@@H]1CC[C@@H]2OC(=O)CCc1ccccc1`, the Potency [9] is reported as “inactive”, the Potency [3] is reported as “inactive” and the Potency [7] is reported as “inactive”.

In the case of `NC(=S)c1c(Cl)cccc1Cl`, the Potency [1] is reported as “inactive” and the Potency [3] is reported as “inactive”.

With `CN[C@@H](C)[C@H](O)c1ccccc1` the Potency [1] was “inactive”, the Potency [10] was “inactive” and the Potency [3] was “inactive”. The Potency [7] was “inactive”.

With `CCCN(CCC)C(=O)Cc1c(-c2ccc(Cl)cc2)nc2ccc(Cl)cn12` the Potency [1] was “inactive”, the Potency [9] was “inactive” and the Potency [2] was “inactive”. For the same compound, the Potency [3] was “inactive” and the Potency [7] was “inactive”.

In the case of `CC(C)(C)N(NC(=O)c1ccc(Cl)cc1)C(=O)c1ccccc1`, the Potency [1] is reported as “inactive”, the Potency [2] is reported as 43 µM (active) and the Potency [3] is reported as “inactive”. For the same compound, the Potency [5] was “inactive”, the Potency [6] was “inactive” and the Potency [8] was “inactive”.

In the case of `C[N+](C)(C)CC1CO1` (centres undefined), the Potency [1] is reported as “inactive”, the Potency [9] is reported as 13.7 µM (active) and the Potency [3] is reported as “inactive”. For the same compound, the Potency [4] was “inactive”, the Potency [5] was “inactive” and the Potency [6] was “inactive”. For the same compound, the Potency [7] was “inactive” and the Potency [8] was “inactive”.

In the case of `CC[N+]1(CCOC(=O)C(O)(c2ccccc2)c2ccccc2)CCCCC1`, the Potency [1] is reported as “inactive”, the Potency [2] is reported as “inactive” and the Potency [3] is reported as “inactive”.

With `Nc1ccc2c(c1)Cc1ccccc1-2` the Potency [1] was “inactive” and the Potency [3] was “inactive”.

In the case of `CCC1CCC(=O)O1` (centres undefined), the Potency [1] is reported as “inactive”, the Potency [10] is reported as “inactive” and the Potency [7] is reported as “inactive”.

For `CCCCNC(=O)OCC#CI`, the Potency [10] was 3.05 µM (active) and 611 nM (active), the Potency [9] was 1.36 µM (active) and 1.22 µM (active) and the Potency [2] was 2.72 µM (active) and 969 nM (active). The Potency [3] was 12.2 µM (active) and 19.5 µM (active) and the Potency [7] was 60.8 µM (active).

For `[Cl-].[Cl-].[Hg+2]`, the Potency [10] was 841 nM (active) and 3.84 µM (active) and 193 nM (active), the Potency [9] was 2.66 µM (active) and 1.92 µM (active) and 386 nM (active) and the Potency [2] was 1.68 µM (active) and 1.36 µM (active) and 217 nM (active). For the same compound, the Potency [3] was 9.52 µM (active) and 1.54 µM (active) and 9.77 µM (active) and the Potency [7] was 24.8 µM (active) and 54.2 µM (active) and 61.1 µM (active).

For `C[C@]12C=CC3=C4CCC(=O)C=C4CC[C@H]3[C@@H]1CC[C@@H]2O`, the Potency [1] was 24.4 µM (active), the Potency [3] was “inactive” and the Potency [5] was 0.0027 µM (active). For the same compound, the activity change [6] was 189% (active) and the Potency [8] was “inactive”.

With `CC(=O)NNc1ccccc1` the Potency [10] was 1.52 µM (active), the Potency [2] was 1.71 µM (active) and the Potency [4] was “inactive”. The Potency [5] was “inactive”, the Potency [6] was “inactive” and the Potency [7] was “inactive”. The Potency [8] was “inactive”.

For `CC(C)C1(C)N=C(c2ncccc2C(=O)O)NC1=O` (centres undefined), the Potency [1] was “inactive”, the Potency [3] was “inactive” and the Potency [7] was “inactive”.

With `C#C[C@]1(O)CC[C@H]2[C@@H]3CCC4=CC(=O)CCC4=C3C=C[C@@]21CC` the Potency [10] was 10.6 µM (active), the Potency [2] was 13.3 µM (active) and the Potency [3] was “inactive”. The Potency [7] was “inactive”.

For `O=C(O)CCCOc1ccc(Cl)cc1Cl`, the Potency [1] was “inactive”, the Potency [3] was “inactive” and the Potency [6] was “inactive”. For the same compound, the Potency [7] was “inactive” and the Potency [8] was “inactive”.

For `CCOP(=S)(S)OCC`, the Potency [1] was “inactive”, the Potency [9] was “inactive” and the Potency [2] was “inactive”. For the same compound, the Potency [3] was “inactive”, the Potency [4] was “inactive” and the Potency [6] was “inactive”. For the same compound, the Potency [7] was “inactive” and the Potency [8] was “inactive”.

In the case of `O=S(=O)(c1ccccc1)c1ccccc1`, the Potency [1] is reported as “inactive”, the Potency [9] is reported as “inactive” and the Potency [2] is reported as “inactive”. For the same compound, the Potency [3] was “inactive” and the Potency [7] was “inactive”.

In the case of `CC(=O)OC(c1ccccc1)C(Cl)(Cl)Cl` (centres undefined), the Potency [1] is reported as “inactive”, the Potency [9] is reported as “inactive” and the Potency [7] is reported as “inactive”.

For `C=CCOC(=O)C(C)(C)OC(=O)c1cc(-n2c(=O)cc(C(F)(F)F)n(C)c2=O)ccc1Cl`, the Potency [1] was “inactive”, the Potency [10] was 53.4 µM (active) and the Potency [7] was “inactive”.

For `Nc1cccc2ccccc12`, the Potency [1] was “inactive”, the Potency [3] was “inactive” and the Potency [7] was “inactive”.
